Results filed as inconclusive are left out. Values without a mark were called inactive. Active and inactive are the calls of the source. Calls follow the shape of the dose curve; as a rule, active = well fitted inhibition curve with a large enough effect; inconclusive = small, poorly fitted or top-dose-only effect, or effect the other way; inactive = flat fitted curve, though single readings scatter.

We go through 40 compounds from PubChem BioAssay (NCATS).
Potency is read from the fitted curve at half-maximal effect.

The assay is described as follows: qHTS for Inhibitors of Plasmodium falciparum (GB4) proliferation (AID 504315). Also: nearly all actives have a fitted effect of over 50% in size.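 As to activity change, negative = inhibition: 0% = DMSO vehicle and -100% = 0.29 µM artemisinin control.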 The note with it: P. falciparum GB4 in erythrocytes, SYBR Green DNA, 72 h; series mostly up to 6.7 µM; activity change, negative = inhibition: at the top concentration. From the text:
Plasmodium falciparum is a virulent malarial parasite that kills 1-2 million people worldwide each year. Malaria not only inflicts tremendous suffering and morbidity on the human population, but has dramatically influenced the course of civilization with profound sociological and economic implications (Shah, S. 2010). Transmitted by mosquitoes, the sporozoite form of the parasite enters the blood stream to infect hepatocytes, where they become merozoites that infect red blood cells (erythrocytes). Within erythrocytes, merozoites begin a […] cycle of growth and division, after which the parasite is released to infect new red blood cells. Gametocytes, which form within erythrocytes as well, circulate in the bloodstream and are ingested by the mosquito, thereby completing the life cycle (see CDC website). To profile malarial lines for differential chemical responses and to identify inhibitors of malarial growth, an assay that measures P. falciparum growth and replication within erythrocytes was employed. This assay uses a DNA binding fluorescent dye (SYBR Green) to detect parasite DNA following cell lysis. Because mature erythrocytes lack DNA, only Plasmodium-derived DNA is detected. The P. falciparum line cp250, derived from a malarial isolate from Cambodia, (Mu, J., et al. 2010) was added to the panel of lines, Dd2, HB3, 7G8 and GB4 in this study. Laboratory of Assay Development and Screening Technology [ADST] and NIH Chemical Genomics Center [NCGC] Boston University, Chemistry Department, Center for Chemical Methodology and Library Development [CMLD-BU] NIH National Institute of Allergy and Infectious Diseases [NIAID]
ADST Assay Protocol Summary: The 1536-well SYBR Green viability assay was based on the method of Bennett et al (2004) and described previously in 1536-well format (Yuan J., et al. 2009). For screening 3 ul culture medium was dispensed into 1536 well black clear bottom plates (Aurora Biotechnologies) using a Multidrop Combi (Thermo Fisher Scientific Inc.), 23 nL compounds in DMSO were added by a pin transfer (Cleveland, P.H. and Koutz, P.J, 2005) using a pin tool-based delivery system (Kalypsys), and 5 ul of erythrocytes infected with P. falciparum one of five lines (cp250, Dd2, HB3, 7G8 or GB4, 0.3% parasitemia, 2.5% hematocrit final concentration) were added. The plates were incubated at 37C in a humidified incubator in 5% CO2 for 72 h, and 2 ul lysis buffer (20 mM Tris HCl, 10 mM EDTA, 0.16% saponin, 1.6% triton X, 10X SYBR Green I (supplied as 10,000X final concentration by Invitrogen) was added to each well. The plates were mixed for 25 sec with gentle shaking and incubated overnight at room temperature in the dark. The following morning, fluorescence intensity at 485(14) nm excitation and 535(25) nm emission wavelengths was measured on an EnVision (Perkin Elmer) plate reader. Plate reads were normalized relative to the control inhibitor (0.29 uM artemisinin) and vehicle (DMSO) wells present on each plate and then corrected by an algorithm using vehicle-only control plates at the beginning and end of the compound plate stack. References Shah, S. (2010). The Fever: how malaria has ruled humankind for 500,000 years. New York, Sarah Crichton Books. CDC web site, http://www.cdc.gov/malaria/about/biology/index.html Mu, J., Myers, R.A., Jiang, H., Liu, S., Ricklefs, S., Waisberg, M., Chotivanich, K., Wilairatana, P., Krudsood, S., White, N.J., et Plasmodium falciparum genome-wide scans for positive selection, recombination hot spots and resistance to antimalarial drugs Nature Genetics 2010, 42, pp 268-271 Bennett TN, Paguio, M., Gligorijevic, B., Seudieu, C., Kosar, A. D., Davidson, E., and Roepe, P. D. Novel, rapid, and inexpensive cell-based quantification of antimalarial drug efficacy Antimicrobial Agents Chemother. 2004, 48(5): pp 1807-10 Yuan J, Johnson RL, Huang RL, Wichterman J, Jiang HY, Hayton K, Fidock DA, Wellems TE, Inglese J, Austin CP, Su XZ. […]
Turning to `CC(=O)OC[C@H]1O[C@@H](ON=C2C[C@@H](O)[C@@H](O)[C@@H]3[C@H]4C(=O)N(C5CCCCC5)C(=O)[C@@H]4CC[C@@H]23)[C@H](OC(C)=O)[C@@H](OC(C)=O)[C@H]1OC(C)=O`, the “activity change, negative = inhibition” value was 13.4%.

In the case of `CCCCc1nc2c(c3c1C[C@H](C)OC3)CN(S(=O)(=O)c1ccccc1C(=O)OC)CC2`, the Potency entry was “inactive”.

On to `CCC(=O)OC1(C)C(=O)C=C2C=C(c3ccc(C#N)cc3)OC=C2C1=O` (stereo not given), for which the “activity change, negative = inhibition” value was 6.43%.

As to `CC#CCN1C(=O)NC(c2ccccc2)C(C(=O)OCC)=C1c1ccccc1` (stereo not given), the “activity change, negative = inhibition” value is 2.59%.

Turning to `COC(=O)N[C@@H](C=Cc1ccccc1)C[N+](=O)[O-]`, the “activity change, negative = inhibition” value is -11.8%.

On to `CC1=CC[C@@H](C)O[C@@]2(C1)C(=O)Nc1cccc(Br)c12`, for which the Potency result was “inactive”.

For `OC[C@@H](O)[C@@H](O)CCc1ccccc1`, the “activity change, negative = inhibition” value was -9.7%.

For the compound `COC(=O)C1(C)C=C(Nc2ccc(OC)cc2)C(=O)N1c1ccc(OC)cc1` (stereo not given), the “activity change, negative = inhibition” value is 6.17%.

`CC1(OC(=O)C2CCCC2)C(=O)C=C2C=C(c3ccsc3)N(CCc3ccccn3)C=C2C1=O` (stereo not given): the Potency entry is “inactive”.

Consider `O=C1[C@H]2[C@@H]3[C@@H](O)[C@H](O)CC(=NOCc4ccccc4)[C@H]3CC[C@H]2C(=O)N1Cc1ccc2c(c1)OCO2`, for which the “activity change, negative = inhibition” value was 3.79%.

Regarding `COc1ccc2c(c1)CO[C@H]([C@H](O)COC(C)=O)[C@H]2C=Cc1ccccc1`, the “activity change, negative = inhibition” value is 2.43%.

Take `COc1cccc([C@@H]2Oc3ccc(Br)cc3C(=O)[C@@H]2O)c1`: the “activity change, negative = inhibition” value was 1.02%.

On to `O[C@@H]1CO[C@@H](C=Cc2ccccc2)[C@H]1OCc1cccc(Br)c1`, for which the “activity change, negative = inhibition” value is 4.44%.

With `C[C@H](O)CON1C(=O)c2ccccc2C1=O`, the “activity change, negative = inhibition” value is -8.58%.

Turning to `C[C@H](ON=C1[C@H]2CCn3c(=O)n(-c4ccccc4)c(=O)n3[C@@H]2[C@H](O)[C@@H]2O[C@H]12)c1cn([C@H](CO)Cc2ccccc2)nn1`, the “activity change, negative = inhibition” value is -0.475%.

Regarding `CC(C)OCCCN1C=C2C(=O)C(C)(OC(=O)C3CCCC3)C(=O)C=C2C=C1c1ccsc1` (stereo not given), the “activity change, negative = inhibition” value is 1.95%.

Turning to `COC(=O)CCCC1=CC2=C(c3ccccc3)C(=O)C(C)(OC(=O)C3CCCC3)C(=O)C2=CN1CCCCO` (stereo not given), the Potency result is “inactive”.

Consider `C[C@@H]1CC[C@H]2C(=O)N(Cc3ccc(Cl)cc3)C[C@@H](O)CN2[C@@H]1c1cccc(Br)c1`, for which the “activity change, negative = inhibition” value is -2.68%.

Regarding `COC(=O)c1nnc(N[C@@H](Cc2c[nH]c3ccccc23)C(=O)OC)nc1C(=O)OC`, the “activity change, negative = inhibition” value is 9.11%.

For the compound `CCCCc1nc2c(c3c1C[C@H](C)OC3)CN(C(=O)C1CCCCC1)CC2`, the Potency entry was “inactive”.

Consider `Cc1cc2c(c(=O)n1Cc1ccccc1)[C@H]1O[C@](CCCCN3C(=O)c4ccccc4C3=O)(Cc3c1ccc1ccccc31)O2`, for which the Potency is 1.51 µM (active).

As to `Cc1cc(O)cc(O)c1C(=O)OC1(C)C(=O)C=C2C=C(C=CC(=O)O)OC=C2C1=O` (stereo not given), the “activity change, negative = inhibition” value is 6.84%.

As for `CCN1C(=NCc2cc(OC)c(OC)c(OC)c2)NC(c2ccccc2)C(C(=O)OC)=C1C` (stereo not given), the Potency result is “inactive”.

As to `OC[C@H]1O[C@H](C#Cc2ccccc2)C=C[C@@H]1O`, the “activity change, negative = inhibition” value is -8.45%.

As for `COc1ccc(OC[C@H]2CN3[C@H](c4ccc(Br)cc4)[C@H](C)CC[C@H]3C(=O)O2)cc1`, the “activity change, negative = inhibition” value was 5.64%.

As to `CCOC(=O)CN1C(=O)N(CC)C(C)=C(C(=O)OC)C1c1ccccc1` (stereo not given), the “activity change, negative = inhibition” value was 14.3%.

As to `CC(CCC(=O)OC[C@H]1O[C@H](C#Cc2ccccc2)C=C[C@H]1Oc1ccc(C)cc1)=NO[C@H](C)c1cn([C@@H]2COC[C@@H]2O)nn1`, the “activity change, negative = inhibition” value was -7.13%.

With `CCC(=O)OC1(C)C(=O)C=C2C=C(c3ccsc3)OC=C2C1=O` (stereo not given), the “activity change, negative = inhibition” value was 3.02%.

On to `CCOC(=O)CCN1C(=O)[C@@H]2[C@H]3[C@H](O)[C@H](O)CC(=NNC(=O)OCc4ccc(OC)cc4)[C@@H]3CC[C@H]2C1=O`, for which the “activity change, negative = inhibition” value is 4.42%.

For `COC(=O)CC=C1c2ccccc2[C@@H](NC(=O)OC)[C@@H]1C`, the “activity change, negative = inhibition” value is 8.38%.

In the case of `O=C1C2=C(C(=O)c3ccccc31)[C@H]1O[C@](c3ccsc3)(Cc3c1ccc1ccccc31)O2`, the “activity change, negative = inhibition” value is -12.3%.

For `COC(=O)CCCC1=CC2=CC(=O)C(C)(OC(=O)c3cccs3)C(=O)C2=CN1CCc1c[nH]c2ccccc12` (stereo not given), the Potency result is “inactive”.

As to `COCC=CC1=CC2=CC(=O)C(C)(OC(=O)c3cnc4ccccc4n3)C(=O)C2=CN1Cc1ccc(OC)cc1` (stereo not given), the “activity change, negative = inhibition” value is 3.46%.

`COc1cccc([C@H]2Oc3ccc(OC)cc3C(=NO[C@H](C)c3cn([C@H](CO)Cc4ccccc4)nn3)[C@H]2O)c1`: the “activity change, negative = inhibition” value is -1.44%.

In the case of `COc1cccc([C@@H]2Oc3ccc(Br)cc3C(=O)[C@@H]2OC(=O)N[C@H]2CCCc3ccccc32)c1`, the “activity change, negative = inhibition” value was -2.83%.

Consider `COC(=O)C1=C(C)N(CCc2cc(OC)c(OC)c(OC)c2)C(=O)NC1c1ccc(Br)cc1` (stereo not given), for which the “activity change, negative = inhibition” value was -5.4%.

Take `CCc1cc2c(nc1CC)CCN(CCC(C)=NO[C@@H](C)CN1CCCc3nc(C)c(C)cc31)C2`: the “activity change, negative = inhibition” value is -16.1%.

Consider `C=C(Br)CO[C@@H]1C=C[C@@H](c2ccccc2)O[C@@H]1COC`, for which the “activity change, negative = inhibition” value was 1.28%.

`C=C1CN2C(=NC(c3ccccc3)C(C(=O)OC)=C2C)O1` (stereo not given): the “activity change, negative = inhibition” value was 5.04%.

For `CCCC[C@]12Cc3c(ccc4ccccc34)[C@H](O1)c1c(cc(C)oc1=O)O2`, the “activity change, negative = inhibition” value is 1.96%.
